Experimental data as given in PubChem BioAssay AID1159580 (chemical genetic matrix, 2015).
In all, about 5,500 compounds went through this assay and about 2,000 (36%) were called active. About 18% were inconclusive and are not listed. Rule as the data show it: active = normalized growth mostly below about 0.91 (no sharp cut-off); inconclusive = no clear call, values can overlap the other calls; inactive = mostly above about 0.92. The list shows a part of the results.

Test: chemical genetic growth profiling, strain panel (AID 1159580);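 also: tested at 20 µM; growth read once vehicle control cultures reached saturation at 30 °C; 1 = growth at the plate median or of vehicle wells; lower values mean less growth of the strain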
Conditions: S. cerevisiae deletion strains, growth OD

Measured: normalized growth

CC(SCc1ccccc1)C(=O)O (centres undefined)
inactive: locus YAL013W, strain DEP1, hits give low values 0.971 | locus YBR229C, strain ROT2, hits give low values 0.965 | locus YCL061C, strain MRC1, hits give low values 0.997 | locus YDL101C, strain DUN1, hits give low values 1 | locus YDL134C, strain PPH21, hits give low values 1 | locus YDR150W, strain NUM1, hits give low values 0.91 | locus YEL061C, strain CIN8, hits give low values 1.04 | locus YGR078C, strain PAC10, hits give low values 0.994 | locus YHR030C, strain SLT2, hits give low values 0.992 | locus YHR087W, strain rtc3, hits give low values 0.978 | locus YJL187C, strain SWE1, hits give low values 0.986 | locus YJR043C, strain POL32, hits give low values 0.981 | locus YJR075W, strain HOC1, hits give low values 0.965 | locus YKL190W, strain CNB1, hits give low values 1 | locus YLR039C, strain RIC1, hits give low values 1.02 | locus YLR058C, strain SHM2 (second series), hits give low values 0.988 | locus YLR085C, strain ARP6, hits give low values 1.01 | locus YLR262C, strain YPT6, hits give low values 1.02 | locus YML094W, strain GIM5, hits give low values 1.02 | locus YMR219W, strain ESC1, hits give low values 0.979 | locus YMR263W, strain SAP30, hits give low values 0.984 | locus YNL153C, strain GIM3, hits give low values 0.981 | locus YNL298W, strain CLA4 (second series), hits give low values 1.04 | locus YNL322C, strain KRE1, hits give low values 0.991 | locus YNR030W, strain Alg12, hits give low values 1 | locus YOL006C, strain TOP1, hits give low values 1.02 | locus YPL055C, strain LGE1, hits give low values 0.856 | locus YPL241C, strain CIN2, hits give low values 1 | locus YPR135W, strain CTF4, hits give low values 0.976
